# In article PMC8384837, “Expanding the binding specificity for RNA recognition by a PUF domain”:
# Numbering of substitutions follows the chain as printed.
# What was measured:
# Assay in all cases: yeast three-hybrid, YBZ-1, SC-Leu-His + 0.5 mM 3-AT, 4 days
# Conditions in all cases: tags: N-Gal4 AD-HA kept; label: inside an RPR1-promoter hybrid RNA with tandem MS2 sites; ssRNA
# [1] = molecular target: PUM1 PUF domain R5-KMV (Homo sapiens, UniProt Q14671 828-1176, C1007K;R1008M;Q1011V)
# Summary of the method: (§1)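 Each repeat of the Pumilio-1 PUF domain was randomized at its three base-contacting residues, and these libraries were co-expressed from a centromeric plasmid with matching RNA elements in strain YBZ-1. After four days on SC-Leu (input) or SC-Leu-His + 0.5 mM 3-AT (selection), the repeat regions were PCR-amplified and Illumina-sequenced. The interaction score compares variant frequency between input and selection as a log change, computed in log2 with a pseudocount of 1 for absent variants.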
# [2] = molecular target: PUM1 PUF domain R7-DYV (Homo sapiens, UniProt Q14671 828-1176, S1079D;N1080Y;E1083V)
# Summary of the method: as §1
# [3] = molecular target: PUM1 PUF domain R8-KRV (Homo sapiens, UniProt Q14671 828-1176, N1122K;Y1123R;Q1126V)
# Summary of the method: as §1
# [4] = molecular target: PUM1 PUF domain R8-RFK (Homo sapiens, UniProt Q14671 828-1176, N1122R;Y1123F;Q1126K)
# Summary of the method: as §1
# [5] = molecular target: PUM1 PUF domain R8-RYC (Homo sapiens, UniProt Q14671 828-1176, N1122R;Q1126C)
# Summary of the method: as §1
# [6] = molecular target: PUM1 PUF domain R8-LYI (Homo sapiens, UniProt Q14671 828-1176, N1122L;Q1126I)
# Summary of the method: as §1
# [7] = molecular target: PUM1 PUF domain R3-VWD (Homo sapiens, UniProt Q14671 828-1176, C935V;R936W;Q939D)
# Summary of the method: as §1
# [8] = molecular target: T1, PUM1 PUF domain R6-HFV (Homo sapiens, UniProt Q14671 828-1176, N1043H;Y1044F;Q1047V)
# T1 sequence: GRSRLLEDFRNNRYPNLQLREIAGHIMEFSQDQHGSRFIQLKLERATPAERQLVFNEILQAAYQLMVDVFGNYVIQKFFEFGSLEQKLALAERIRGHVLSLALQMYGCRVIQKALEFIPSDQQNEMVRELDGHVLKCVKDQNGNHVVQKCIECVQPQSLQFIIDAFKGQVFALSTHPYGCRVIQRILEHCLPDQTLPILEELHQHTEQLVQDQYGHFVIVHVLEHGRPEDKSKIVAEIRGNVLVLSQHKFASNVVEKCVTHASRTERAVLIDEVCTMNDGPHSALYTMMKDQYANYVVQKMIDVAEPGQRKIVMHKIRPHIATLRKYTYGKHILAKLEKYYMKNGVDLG
# Summary of the method: as §1
# [9] = molecular target: PUM1 PUF domain R5-RFI (Homo sapiens, UniProt Q14671 828-1176, C1007R;R1008F;Q1011I)
# Summary of the method: as §1
# [10] = molecular target: PUM1 PUF domain R4-VMC (Homo sapiens, UniProt Q14671 828-1176, N971V;H972M;Q975C)
# Summary of the method: as §1
# [11] = molecular target: PUM1 PUF domain R8-GFK (Homo sapiens, UniProt Q14671 828-1176, N1122G;Y1123F;Q1126K)
# Summary of the method: as §1
# [12] = molecular target: PUM1 PUF domain R1-WKR (Homo sapiens, UniProt Q14671 828-1176, S863W;R864K;Q867R)
# Summary of the method: as §1
# [13] = molecular target: PUM1 PUF domain R1-KAV (Homo sapiens, UniProt Q14671 828-1176, S863K;R864A;Q867V)
# Summary of the method: as §1
# [14] = molecular target: PUM1 PUF domain R2-AWH (Homo sapiens, UniProt Q14671 828-1176, N899A;Y900W;Q903H)
# Summary of the method: as §1
# [15] = molecular target: PUM1 PUF domain R2-LFA (Homo sapiens, UniProt Q14671 828-1176, N899L;Y900F;Q903A)
# Summary of the method: as §1
# [16] = molecular target: PUM1 PUF domain R4-VNV (Homo sapiens, UniProt Q14671 828-1176, N971V;H972N;Q975V)
# Summary of the method: as §1
# [17] = molecular target: T2, PUM1 PUF domain R6-VYH (Homo sapiens, UniProt Q14671 828-1176, N1043V;Q1047H)
# T2 sequence: T1 sequence with H216V, F217Y, V220H
# Summary of the method: as §1
sequence,measurement,setting,value
GGCUAGAACUAGUGGAUCCCCCGGCGCCCGGCGGCUCGAGCCCGGGUAAGUGUCAAUAGUCUGCAUGCCGCCGGGCGCCAUGCCUGCAGGUCGACUCUAGAAAACAUG,binding signal,[1],3.71 log2 enrichment (interaction score)
GGCUAGAACUAGUGGAUCCCCCGGCGCCCGGCGGCUCGAGCCCGGGUAAGUUUAAAUAGUCUGCAUGCCGCCGGGCGCCAUGCCUGCAGGUCGACUCUAGAAAACAUG,binding signal,[2],6 log2 enrichment (interaction score)
GGCUAGAACUAGUGGAUCCCCCGGCGCCCGGCGGCUCGAGCCCGGGUAAGUGUAAAUAGUCUGCAUGCCGCCGGGCGCCAUGCCUGCAGGUCGACUCUAGAAAACAUG,binding signal,[3],2.09 log2 enrichment (interaction score)
same,binding signal,[4],6.27 log2 enrichment (interaction score)
same,binding signal,[5],5.15 log2 enrichment (interaction score)
same,binding signal,[6],1.1 log2 enrichment (interaction score)
same,binding signal,[7],5.84 log2 enrichment (interaction score)
same,binding signal,[8],2.51 log2 enrichment (interaction score)
same,binding signal,[9],3.37 log2 enrichment (interaction score)
same,binding signal,[10],2.72 log2 enrichment (interaction score)
GGCUAGAACUAGUGGAUCCCCCGGCGCCCGGCGGCUCGAGCCCGGGUAAGCGUAAAUAGUCUGCAUGCCGCCGGGCGCCAUGCCUGCAGGUCGACUCUAGAAAACAUG,binding signal,[3],3.19 log2 enrichment (interaction score)
same,binding signal,[5],5.8 log2 enrichment (interaction score)
same,binding signal,[6],2.78 log2 enrichment (interaction score)
same,binding signal,[11],3.45 log2 enrichment (interaction score)
GGCUAGAACUAGUGGAUCCCCCGGCGCCCGGCGGCUCGAGCCCGGGUAAGUGUAAAUUGUCUGCAUGCCGCCGGGCGCCAUGCCUGCAGGUCGACUCUAGAAAACAUG,binding signal,[12],3.54 log2 enrichment (interaction score)
same,binding signal,[13],2.36 log2 enrichment (interaction score)
GGCUAGAACUAGUGGAUCCCCCGGCGCCCGGCGGCUCGAGCCCGGGUAAGUGUAAAUCGUCUGCAUGCCGCCGGGCGCCAUGCCUGCAGGUCGACUCUAGAAAACAUG,binding signal,[12],1.59 log2 enrichment (interaction score)
GGCUAGAACUAGUGGAUCCCCCGGCGCCCGGCGGCUCGAGCCCGGGUAAGUGUAAGUAGUCUGCAUGCCGCCGGGCGCCAUGCCUGCAGGUCGACUCUAGAAAACAUG,binding signal,[7],1.13 log2 enrichment (interaction score)
GGCUAGAACUAGUGGAUCCCCCGGCGCCCGGCGGCUCGAGCCCGGGUAAGUGUAAAAAGUCUGCAUGCCGCCGGGCGCCAUGCCUGCAGGUCGACUCUAGAAAACAUG,binding signal,[14],2.3 log2 enrichment (interaction score)
same,binding signal,[15],3.68 log2 enrichment (interaction score)
GGCUAGAACUAGUGGAUCCCCCGGCGCCCGGCGGCUCGAGCCCGGGUAAGUGUGAAUAGUCUGCAUGCCGCCGGGCGCCAUGCCUGCAGGUCGACUCUAGAAAACAUG,binding signal,[9],3.33 log2 enrichment (interaction score)
GGCUAGAACUAGUGGAUCCCCCGGCGCCCGGCGGCUCGAGCCCGGGUAAGUGUACAUAGUCUGCAUGCCGCCGGGCGCCAUGCCUGCAGGUCGACUCUAGAAAACAUG,binding signal,[10],2.94 log2 enrichment (interaction score)
same,binding signal,[16],2.33 log2 enrichment (interaction score)
GGCUAGAACUAGUGGAUCCCCCGGCGCCCGGCGGCUCGAGCCCGGGUAAGUGAAAAUAGUCUGCAUGCCGCCGGGCGCCAUGCCUGCAGGUCGACUCUAGAAAACAUG,binding signal,[17],5.62 log2 enrichment (interaction score)
